# Assay results as given in PMC5540273 (PLoS ONE, 2017).
# Legend:
# Details in all cases: concentration: 1 μM, replicates: in singlicate; n = 1
# [1] = system: GRK7
# [2] = system: GSK3A
# [3] = system: GSK3B
# [4] = system: T1, HASPIN
# T1 construct: gene GSG2
# [5] = system: HCK
# [6] = system: HIPK1
# [7] = system: HIPK2
# [8] = system: HIPK3
# [9] = system: HIPK4
# [10] = system: HPK1
# [11] = system: HUNK
# [12] = system: ICK
# [13] = system: IGF1R
# [14] = system: T2, IKK-alpha
# T2 construct: gene CHUK
# [15] = system: T3, IKK-beta
# T3 construct: gene IKBKB
# [16] = system: T4, IKK-epsilon
# T4 construct: gene IKBKE
# [17] = system: INSRR
# [18] = system: INSR
# [19] = system: IRAK1
# [20] = system: IRAK3
# 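Note: KINOMEscan kinase panel screen.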
SMILES,%Inh [1],%Inh [2],%Inh [3],%Inh [4],%Inh [5],%Inh [6],%Inh [7],%Inh [8],%Inh [9],%Inh [10],%Inh [11],%Inh [12],%Inh [13],%Inh [14],%Inh [15],%Inh [16],%Inh [17],%Inh [18],%Inh [19],%Inh [20]
CCn1c(-c2ccccn2)nc2cnccc21 [SB-736398],0%,22%,0%,47%,0%,0%,13%,0%,0%,38%,7%,9%,19%,37%,17%,0%,0%,0%,45%,100%
Cl.c1ccc(-c2n[nH]cc2-c2ccnc(-c3ccc(CN4CCOCC4)cc3)c2)nc1 [GW776245],0%,0%,0%,0%,13%,54%,0%,0%,17%,64%,2%,0%,0%,0%,0%,0%,0%,0%,0%,0%
COc1cc2nccc(Nc3ccc(NC(=O)c4ccc(C)cc4)c(O)c3)c2cc1OC.Cl [GW440132],0%,4%,0%,0%,0%,6%,0%,0%,3%,24%,28%,0%,0%,0%,3%,0%,0%,0%,0%,14%
Cc1cccc(-c2nc(-c3ccc(S(C)(=O)=O)cc3)sc2-c2ccnc(NCCc3ccccc3)c2)c1,7%,0%,0%,42%,0%,15%,0%,6%,8%,11%,0%,0%,15%,0%,8%,0%,3%,7%,17%,0%
Nc1nc(-c2nccs2)c(-c2ccnc3ccccc23)s1 [GW693542],0%,5%,14%,0%,0%,3%,0%,21%,0%,30%,23%,0%,10%,0%,9%,31%,0%,0%,18%,7%
Cl.O=C(Nc1cccc(-c2nn3ncccc3c2-c2ccnc(Nc3cccnc3)n2)c1)c1c(F)cccc1F [GSK312879],0%,48%,25%,0%,52%,0%,0%,11%,0%,31%,0%,10%,25%,30%,31%,0%,9%,11%,28%,0%
Cc1ccc(NC(=O)Nc2cccc(Cl)c2)cc1-c1ccc(C(=O)Nc2ccncc2)cc1 [GSK1398468],0%,22%,4%,0%,0%,0%,0%,3%,0%,40%,13%,6%,0%,0%,9%,15%,0%,0%,27%,100%
Fc1cc(Cl)ccc1Nc1ccnc2cc(-c3ccc(CN4CCCCC4)o3)ccc12 [GW560116],0%,0%,0%,32%,0%,0%,0%,1%,0%,14%,9%,0%,24%,0%,0%,20%,0%,0%,22%,0%
COc1ccc2nc(-c3cccc(C)n3)nc(Nc3ccncc3)c2c1 [GSK204919],0%,0%,19%,15%,0%,0%,0%,11%,0%,28%,9%,0%,0%,0%,22%,3%,0%,0%,4%,0%
O=C(Nc1n[nH]c2cc(-c3cccc(F)c3F)ccc12)C1CC1 [SB-733894],55%,0%,25%,9%,0%,29%,15%,19%,3%,0%,0%,22%,0%,0%,5%,11%,0%,41%,0%,10%
O=C(Nc1ccc2c(c1)OCO2)NC1CCN(c2ccnc(Nc3ccc(F)cc3)n2)C1 (centres unmarked) [GSK1379724],0%,1%,16%,0%,0%,0%,0%,1%,0%,45%,12%,19%,0%,25%,16%,0%,0%,0%,36%,0%
COc1cccc(NC(=O)NC2CCN(c3ccnc(Nc4ccc(F)cc4)n3)C2)c1 (centres unmarked) [GSK1379721],0%,21%,10%,0%,0%,0%,0%,7%,0%,59%,13%,25%,0%,0%,0%,15%,0%,14%,12%,0%
Cc1cccc(-c2nc(Nc3ccncc3)c3ccccc3n2)n1 [GW855857],0%,4%,0%,26%,11%,41%,0%,0%,19%,9%,0%,0%,0%,0%,0%,0%,0%,7%,0%,21%
CCCc1ccc(S(=O)(=O)NC2CCN(c3ccnc(Nc4ccc(F)cc4)n3)C2)cc1 (centres unmarked) [GSK1379715],0%,2%,21%,0%,0%,0%,0%,0%,0%,37%,5%,0%,0%,33%,36%,0%,0%,1%,36%,0%
Cc1ccc(-c2cc(-c3c[nH]nc3-c3ccccn3)ccn2)cc1 [GW684088],0%,22%,2%,35%,0%,7%,0%,1%,0%,24%,1%,0%,36%,0%,0%,9%,0%,0%,0%,7%
COc1ccccc1CNC(=O)c1cc(C(=O)c2ccccc2C)c[nH]1 [GSK364507],0%,15%,0%,0%,0%,0%,0%,10%,0%,26%,16%,11%,7%,9%,13%,20%,0%,8%,33%,0%
Cn1ccc2ncnc(Oc3ccc(NC(=O)Nc4ccccc4)cc3)c21,0%,11%,0%,24%,0%,25%,17%,0%,5%,0%,0%,0%,0%,5%,0%,17%,0%,14%,7%,0%
Cc1ccc(C(=O)Nc2ccc(Nc3ccnc4cc(-c5ccccn5)ccc34)cc2O)cc1.Cl [GW440146],0%,7%,4%,30%,72%,8%,0%,4%,0%,34%,23%,0%,18%,0%,0%,16%,0%,1%,28%,3%
Cc1c(Cn2ccn3c(=O)cc(N4CCOCC4)nc23)cccc1C(F)(F)F [GSK2289044],0%,1%,8%,0%,0%,0%,0%,24%,0%,15%,29%,0%,0%,0%,0%,3%,0%,0%,0%,4%
